PubChem BioAssay AID1159580 (chemical genetic matrix, 2015)
Out of some 5,500 compounds screened, about 2,000 (36%) were called active. Roughly 18% stayed inconclusive and do not appear here. Rule as the data show it: active = normalized growth mostly below about 0.91 (no sharp cut-off); inconclusive = no clear call, values can overlap the other calls; inactive = mostly above about 0.92. The list shows a part of the results.

Test: chemical genetic growth profiling, strain panel (AID 1159580);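 also: tested at 20 µM; growth read once vehicle control cultures reached saturation at 30 °C; 1 = growth at the plate median or of vehicle wells; lower values mean less growth of the strain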
Conditions: S. cerevisiae deletion strains, growth OD

Measured: normalized growth

COc1ccc2c(c1)OCC(Cc1ccc(O)c(OC)c1)C2=O (stereo not given)
inactive: locus YAL021C, strain ccr4, active compounds read low 0.982 | locus YAL026C, strain drs2, active compounds read low 0.982 | locus YAL030W, strain snc1, active compounds read low 0.968 | locus YBL061C, strain skt5, active compounds read low 0.978 | locus YBR009C, strain hhf1, active compounds read low 0.972 | locus YBR023C, strain chs3, active compounds read low 0.97 | locus YBR171W, strain sec66, active compounds read low 0.969 | locus YBR231C, strain swc5, active compounds read low 0.971 | locus YBR279W, strain paf1, active compounds read low 0.982 | locus YCL011C, strain gbp2, active compounds read low 0.953 | locus YCL016C, strain dcc1, active compounds read low 0.97 | locus YCL061C, strain MRC1, active compounds read low 0.971 | locus YCL069W, strain vba3, active compounds read low 0.979 | locus YCR088W, strain abp1, active compounds read low 0.965 | locus YDL005C, strain med2, active compounds read low 0.965 | locus YDL040C, strain nat1, active compounds read low 0.972 | locus YDR001C, strain nth1, active compounds read low 0.967 | locus YDR069C, strain doa4, active compounds read low 0.963 | locus YDR137W, strain rgp1, active compounds read low 0.922 | locus YDR159W, strain sac3, active compounds read low 0.957 | locus YDR195W, strain ref2 0.958 | locus YDR297W, strain sur2, active compounds read low 0.98 | locus YDR334W, strain swr1, active compounds read low 0.949 | locus YDR335W, strain msn5, active compounds read low 0.985 | locus YDR392W, strain spt3, active compounds read low 0.882 | locus YEL003W, strain gim4, active compounds read low 0.98 | locus YEL037C, strain rad23, active compounds read low 0.97 | locus YEL061C, strain CIN8 (second series), active compounds read low 0.977 | locus YER015W, strain faa2, active compounds read low 0.974 | locus YER016W, strain bim1, active compounds read low 0.969 | locus YER111C, strain swi4, active compounds read low 0.999 | locus YER155C, strain BEM2 (second series), active compounds read low 0.974 | locus YFR010W, strain ubp6, active compounds read low 0.949 | locus YGL167C, strain pmr1, active compounds read low 0.974 | locus YGL173C, strain kem1, active compounds read low 0.973 | locus YGL227W, strain vid30, active compounds read low 0.979 | locus YGL240W, strain doc1, active compounds read low 0.96 | locus YGL253W, strain hxk2, active compounds read low 0.974 | locus YHR013C, strain ard1, active compounds read low 1 | locus YHR027C, strain rpn1, active compounds read low 0.963 | locus YHR030C, strain SLT2, active compounds read low 1.03 | locus YHR079C, strain IRE1, active compounds read low 1.03 | locus YHR142W, strain chs7, active compounds read low 0.943 | locus YJL092W, strain hpr5, active compounds read low 0.932 | locus YJL095W, strain BCK1 (second series), active compounds read low 0.98 | locus YJL095W, strain BCK1, active compounds read low 1.05 | locus YJL115W, strain asf1, active compounds read low 0.951 | locus YJL129C, strain trk1, active compounds read low 0.943 | locus YJL154C, strain vps35, active compounds read low 0.973 | locus YJL164C, strain tpk1, active compounds read low 0.968 | locus YJL166W, strain qcr8, active compounds read low 0.991 | locus YJL187C, strain SWE1, active compounds read low 0.998 | locus YJR066W, strain TOR1, active compounds read low 0.966 | locus YKL160W, strain elf1, active compounds read low 0.985 | locus YKR026C, strain gcn3, active compounds read low 0.967 | locus YKR091W, strain srl3, active compounds read low 0.965 | locus YLL001W, strain dnm1, active compounds read low 0.954 | locus YLL026W, active compounds read low 0.975 | locus YLL041C, strain sdh2, active compounds read low 0.966 | locus YLR027C, strain aat2, active compounds read low 0.964 | locus YLR113W, strain HOG1, active compounds read low 0.979 | locus YLR221C, strain rsa3, active compounds read low 0.982 | locus YLR258W, strain gsy2, active compounds read low 0.961 | locus YLR262C, strain YPT6 (second series), active compounds read low 0.949 | locus YLR320W, strain mms22, active compounds read low 0.983 | locus YLR342W, strain FKS1, active compounds read low 0.979 | locus YLR357W, strain rsc2, active compounds read low 0.965 | locus YLR370C, strain arc18, active compounds read low 0.948 | locus YLR384C, strain iki3, active compounds read low 0.981 | locus YML120C, strain ndi1, active compounds read low 0.971 | locus YMR058W, strain fet3, active compounds read low 0.964 | locus YMR125W, strain sto1, active compounds read low 0.948 | locus YMR129W, active compounds read low 0.974 | locus YMR205C, strain PFK2, active compounds read low 0.974 | locus YMR231W, strain pep5, active compounds read low 0.99 | locus YNL071W, strain lat1, active compounds read low 0.986 | locus YNL183C, strain NPR1, active compounds read low 0.964 | locus YNL209W, strain ssb2, active compounds read low 0.988 | locus YNL248C, strain rpa49, active compounds read low 0.971 | locus YNL322C, strain KRE1 (second series), active compounds read low 0.977 | locus YNR049C, strain mso1, active compounds read low 0.965 | locus YOR001W, strain rrp6, active compounds read low 0.982 | locus YOR070C, strain gyp1, active compounds read low 0.993 | locus YOR080W, strain dia2, active compounds read low 0.97 | locus YOR083W, strain WHI5, active compounds read low 0.971 | locus YOR106W, strain vam3, active compounds read low 0.952 | locus YOR231W, strain MKK1, active compounds read low 1.06 | locus YOR265W, strain rbl2, active compounds read low 0.975 | locus YOR270C, strain vph1, active compounds read low 0.951 | locus YOR290C, strain snf2, active compounds read low 0.965 | locus YPL051W, strain arl3, active compounds read low 0.983 | locus YPL078C, strain atp4, active compounds read low 0.978 | locus YPL106C, strain sse1, active compounds read low 0.914 | locus YPL240C, strain hsp82, active compounds read low 0.957 | locus YPL256C, strain CLN2, active compounds read low 1.03
